Giardia FBPA inh – qHTS Assay for Inhibitors of Fructose-1,6-bisphosphate Aldolase from Giardia Lamblia; A8B2U2; purified Giardia FBPA; Potency, µM (doses to about 59.6 µM), for inactives: at the highest dose activity, negative = inhibition, usual class: inhibitors; actives 0.71% (n = 290,000); further: potency means the concentration at half of the fitted maximal effect; on the % scale 0 is the no-effect control and ±100 the full control effect; nearly all actives have a fitted effect of over 55% in size
Target sequence (A8B2U2 whole entry, looked up): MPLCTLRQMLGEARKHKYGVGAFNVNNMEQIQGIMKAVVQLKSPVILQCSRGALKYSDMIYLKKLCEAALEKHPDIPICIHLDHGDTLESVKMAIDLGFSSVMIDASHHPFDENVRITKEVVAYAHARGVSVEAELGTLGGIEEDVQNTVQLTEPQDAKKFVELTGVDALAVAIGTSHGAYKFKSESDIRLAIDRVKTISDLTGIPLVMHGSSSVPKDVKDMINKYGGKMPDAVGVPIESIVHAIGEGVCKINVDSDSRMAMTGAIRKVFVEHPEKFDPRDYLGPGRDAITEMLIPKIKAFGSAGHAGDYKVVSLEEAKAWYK
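Giardia FBPA (40 nM reagent) was preincubated 10 min at RT with compound (up to 57.5 uM final), then substrate plus GAPDH/TPI/NAD/arsenate coupling system with diaphorase/resazurin was added; resorufin fluorescence (525/598 nm) was read after 20 min.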
Shiga inhibitor – A qHTS for Small Molecule Inhibitors of Shiga Toxin. Vero cells, Shiga toxin protein synthesis inhibition reporter. AID 2315, 2010. actives 9.2% (n = 290,000). inhibition, % at 38.7 µM; in the data active means inhibition mostly above about 28%, no sharp cut-off; inactive means mostly below about 43%; further: 0% is about no effect
TbPYK inhibitor – qHTS of Trypanosoma Brucei Inhibitors; actives 0.12% (n = 410,000); TbPYK enzyme, Kinase-Glo Plus ATP luminescence, 45 min; pyruvate kinase (Trypanosoma brucei), Q57TT1; Potency, µM (top dose mostly 76.8 µM), inactives show at the top dose activity, negative = inhibition, most hits filed as inhibitors; further: potency means the concentration at half of the fitted maximal effect; on the % scale 0 is the no-effect control and ±100 the full control effect; nearly all actives have a fitted effect of over 50% in size
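In this concentration-response screen, enzyme-free wells defined baseline while DMSO plates tracked drift. Each reaction combined TbPYK, substrate, compound and 130 uM ADP for 45 min at room temperature. Kinase-Glo Plus luminescence gave the signal.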
LmPK inh – qHTS Assay for Inhibitors of Leishmania Mexicana Pyruvate Kinase (LmPK) | Potency, µM (titrated, usually from 57.5 µM), for inactives: at the top dose activity change, negative = inhibition, usual class: inhibitors | AID 1721, 2009 | Q27686 | purified LmPK, Kinase-Glo ATP luminescence, 1 h | actives 0.37% (n = 290,000); further: potency means the concentration at half of the fitted maximal effect; on the % scale 0 is the no-effect control and ±100 the full control effect
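qHTS format; LmPK 0.1 nM; substrates PEP 0.5 mM and ADP 0.1 mM. One-hour room-temperature incubation, then coupled luciferase luminescence; 0.5 nM enzyme wells mark activation.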
Sm TGR block – qHTS Assay for the Inhibitors of Schistosoma Mansoni Peroxiredoxins; Schistosoma mansoni thioredoxin glutathione reductase (TGR), Q962Y6; AID 485364, 2010; purified TGR, DTNB reduction, TNB absorbance 405 nm; Potency, µM (series often up to 114 µM), inactives show at the top dose activity change, negative = inhibition, usual class: inhibitors; actives 3% (n = 360,000); further: potency means the concentration at half of the fitted maximal effect; on the % scale 0 is the no-effect control and ±100 the full control effect; nearly all actives have a fitted effect of over 60% in size
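TGR 20 nM + NADPH 100 uM (dispensed conc.), cpd preinc 15 min RT; start with NADPH (500 uM addition) then DTNB (15 mM addition). Kinetic TNB absorbance, 405 nm filter. Four-parameter Hill fit across titration.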
Cycloheximide cs – Cycloheximide Counterscreen for Small Molecule Inhibitors of Shiga Toxin. cell reporter, cycloheximide protein synthesis inhibition counterscreen. actives 12% (n = 300,000). AID 2314, 2010. max response, %; in the data active means max response mostly above about 13%, no sharp cut-off; inactive means mostly below about 14%; further: read at 38.3 µM for the half of the compounds with a filed dose; 0% is about no effect
* = called active by the depositor; ? = inconclusive; . = not tested or not shown. Many of the other results were omitted from the sample, so hits are more common in it than they were. Unless noted, the call rests on the fitted dose curve; in most records, active means well fitted curve in the direction sought with a large enough effect; inconclusive means small, poorly fitted or top-dose-only effect, or another doubt; inactive means no such curve, though single readings can be large; an effect the other way counts as inactive or inconclusive.

SMILES	Giardia FBPA inh	Shiga inhibitor	TbPYK inhibitor	LmPK inh	Sm TGR block	Cycloheximide cs
O=C(Nc1ccc(N2CCCCC2)c(Cl)c1)c1ccc2c(c1)OCCO2	?	57	-1%	10%	10%	45*
COC(=O)[C@@]1(Cc2ccccc2)[C@H]2c3cc(C(=O)N(C)C)n(Cc4cc(F)c(F)c(F)c4)c3C[C@H]2CN1C(=O)c1ccccc1	-6%	.	.	.	.	.
Cc1nn2c(=O)cc(COC(=O)c3cccs3)nc2s1	.	.	-13%	.	-4%	.
Cc1ccc(-n2c(-c3cc(-c4ccco4)[nH]n3)n[nH]c2=S)c(Br)c1	-9%	-4	?	?	-31%	2
NC(=O)c1ccc(NC(=O)COC(=O)c2ccc3ccccc3n2)cc1	.	.	-2%	.	.	.
CCCc1cc(N2CCN(C(=O)c3ccco3)CC2)n2c(nc3ccccc32)c1C#N	2%	18	4%	-4%	40µM*	8
Cc1c(Cl)cccc1NC(=O)CSc1ncc2c(n1)-c1ccccc1N(C)S2(=O)=O	.	.	-2%	.	5%	.
O=c1[nH]c(=S)[nH]c(O)c1N=Nc1ccc2c(c1)OCCO2	-19%	27*	?	?	3%	23*
Cc1ccc(-c2cn(-c3cccc(Cl)c3)c(S(=O)(=O)CC(=O)Nc3ccccc3F)n2)cc1	.	.	-4%	.	7%	.
COC(=O)c1ccc(NC(=O)CSc2ccccc2)cc1	-3%	64*	?	-1%	-28%	31*
Cn1c(C(=O)NCc2ccc(F)cc2)cc2c(=O)n(C)c3ccccc3c21	.	.	2%	.	-2%	.
Cc1ccc2c(COC(=O)c3ccccc3F)cc(=O)oc2c1	10%	128*	4%	-7%	2%	27*
Cn1c(SCc2cccc(F)c2)nc2c([nH]c3ccccc32)c1=O	.	.	3%	.	1%	.
COc1ccc(/C=N/NC(=S)Nc2cccc(C(=O)O)c2)cc1OC	-20%	26	-3%	-5%	-18%	16*
CC1CCC(NC(=O)c2cccc(S(=O)(=O)N3CCN(c4ccc(F)cc4)CC3)c2)CC1 (configuration not stated)	.	.	-1%	.	-4%	.
O=C(Nc1cccc(-c2csc(Nc3ccccc3)n2)c1)c1ccccc1	-12%	84*	-6%	1%	11%	31*
O=C(O)c1ccc(-n2cc(C(=O)c3ccccc3O)cn2)cc1	4%	30	4%	2%	-9%	29*
CN(C)c1ccc(C(=S)N2CCCCCC2)cc1	-3%	20	?	-11%	2%	20
COc1ccc(NC(=O)CSc2nc3ccc(OC)cc3[nH]2)cc1	5%	1	5%	-4%	1%	4
O=C(N/N=C/c1ccc(OCc2ccc(F)cc2)cc1)c1ccccc1	0%	-9	6%	2%	-5%	-6
O=C(Cc1ccc(Cl)cc1)Nc1ccc(SC(F)F)cc1	-6%	13*	1%	4%	2%	45*
CC(/C=N/Nc1ccc2nncn2n1)=C\c1ccccc1	3%	-2	4%	6%	45µM*	-2
COc1cc(/C=N/NC(=S)NC2CC3CCC2C3)ccc1O (configuration not stated)	0%	36	2%	3%	-21%	34*
O=C(CNC(=O)c1ccco1)OCc1ccc(C(=O)Oc2ccccc2)cc1	12%	24*	-2%	1%	-5%	33*
COc1ccccc1C(=O)Nc1ccc2c3c(cccc13)CC2	-3%	87*	-4%	0%	1%	38*
SMILES	Giardia FBPA inh	Shiga inhibitor	TbPYK inhibitor	LmPK inh	Sm TGR block	Cycloheximide cs
O=C(Nc1ccc2oc(-c3ccccc3Cl)nc2c1)c1ncn[nH]1	3%	113*	-9%	-3%	2%	43*
COc1ccc(N2CCN(c3ccc(C(=O)O)cc3[N+](=O)[O-])CC2)cc1	-16%	31	-14%	2%	-11%	12*
CC/C(=N\Nc1ccccc1[N+](=O)[O-])c1ccc(O)cc1	-12%	58*	-4%	-3%	12%	23*
CC1(C)CC(CC(=O)Nc2ccccn2)C(=O)O1 (configuration not stated)	4%	-8	-5%	-4%	-17%	-2
COc1cccc(NC(=O)CSc2ccc(-c3ccco3)nn2)c1	.	15	-19%	8%	40µM*	-3
CCc1ccc(NC(=O)c2ccc(F)c(S(=O)(=O)N(CC)c3ccccc3)c2)cc1	1%	2	-9%	4%	0%	14*
